Shown are actives, neighbours in structure and some others; about 1.2% of the full set was active somewhere.
BJeLR lethal: MLPCN primary cell-based screen for lethality selective to Ras in HRASV12 cells; inhibition, % (test concentration not listed); AID 1554, 2009; actives 0.17% (n = 300,000); BJeLR (HRASV12) viability, CellTiter-Glo ATP luminescence, 48 h; in the data active = inhibition above about 50%; inconclusive = no clear call, values can overlap the other calls
SSB-PriA inh: inhibitors of Klebsiella pneumoniae PriA binding to SSB C-terminal tail, primary screen, biochemical, AlphaScreen; AID 1272365, 2023; inhibition, % at 33 µM; AlphaScreen SSBct-PriA binding, biotinylated peptide; actives 0.6% (n = 430,000); in the data active = inhibition mostly above about 37%, no sharp cut-off; inactive = mostly below about 20%;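 also: plate controls were negative control peptide for no effect and reference peptide for full effect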
PrP UTR inh: inhibition of PrP 5' UTR reporter expression. cell-based PrP 5' UTR mRNA reporter, plate reader. inhibition, % (no concentration beside the values). actives 0.35% (n = 340,000); in the data active = inhibition above about 52%; also: 0 = median of the neutral control wells
PrPC surface inh: inhibitors of human cell surface prion protein PrPC, primary screen, cell-based, TR-FRET | Major prion protein (Homo sapiens), P04156 | TR-FRET read-out | inhibition, % at 13.8 µM | actives 0.43% (n = 370,000); in the data active = inhibition above about 24%; also: 0% = median of the test wells and 100% = reference compound wells
SARS 3CLpro inh: SARS-CoV 3CLpro protease inhibitors, primary screen, biochemical, quenched FRET; actives 0.14% (n = 290,000); inhibition, % at 6 µM; Replicase polyprotein 1ab (Severe acute respiratory syndrome coronavirus), P0C6X7; recombinant SARS-CoV 3CLpro, quenched FRET peptide cleavage; in the data active = inhibition above about 12%
PrP 5UTR single: prion 5' UTR mRNA inhibition, cherry-pick retest. shares compounds with PrP UTR inh. cell-based prion protein 5' UTR reporter, plate reader. inhibition, % at 2.5 µM. actives 48% (n = 1,100); in the data active = inhibition above about 54%; inconclusive = no clear call, values can overlap the other calls
* marks the source's active call; other numbers are inactive results; i = inactive; ? = inconclusive; nt = no result shown; ! = not confirmed by another sample.

SMILES | BJeLR lethal | SSB-PriA inh | PrP UTR inh | PrPC surface inh | SARS 3CLpro inh | PrP 5UTR single
O=C(NC1=NCCS1)C1COc2ccccc2O1 (stereo not given) | 10 | 2 | 72* | -2 | 3 | 77*
CCSc1ccccc1C(=O)NCc1sc(-c2cccs2)nc1C | nt | -5 | nt | nt | nt | nt
CCOC(=O)C1=C(C)N=c2sc(=C3C(=O)Nc4ccccc43)c(=O)n2C1c1ccc(C)cc1 (stereo not given) | nt | 24 | nt | nt | nt | nt
O=C(CN1C(=O)NC2(CCCC2)C1=O)Nc1nc(-c2ccc(F)cc2)cs1 | -15 | -1 | -27 | 0 | -3 | nt
COc1ccc(Br)c(C(=O)N2CC[C@@]3(CC(=O)c4ccccc4O3)C2)c1 | nt | -20 | nt | nt | nt | nt
Cc1nc2ccccc2c(=O)n1/N=C/c1c(O)ccc2oc3c(c12)CCCC3 | -1 | nt | 61* | -4 | -1 | -2
N[C@@H](Cc1ccccc1)C(=O)N1C[C@H]2C[C@@H](C1)c1cccc(=O)n1C2 | -4 | nt | 67* | 16 | 1 | -12
CN(C)c1ccc(NC(=S)c2ccccn2)cc1 | 13 | 64 | 83* | -5 | 4 | 80*
O=C(NCCOc1cccc(C(F)(F)F)c1)C1CC1 | nt | 0 | nt | nt | nt | nt
O=C(c1ccccc1)n1ccc(-c2cnc(-c3ccccc3)s2)n1 | 2 | -5 | 54* | -9 | -9 | -35
CC(=O)Nc1ccc(NC2=C(Cl)C(=O)c3ccccc3C2=O)cc1 | 1 | -8 | nt | -16 | 6 | nt
CCNC(=O)N(CC)C[C@H]1N[C@@](C)(C(=O)OC)[C@H]2C(=O)N(C)C(=O)[C@@H]12 | nt | -6 | -4 | 5 | nt | nt
CCN(CC)S(=O)(=O)c1ccc(C(=O)NCCc2ccccn2)cc1 | -13 | -8 | 78* | 6 | 3 | -14
CC(=O)OCC(=O)[C@@]1(O)CC[C@H]2[C@@H]3CCC4=CC(=O)CC[C@]4(C)[C@H]3[C@@H](O)C[C@@]21C | -12 | -6 | 65*! | 12 | 0 | -13
c1ccc(C2Nc3ccccc3-c3nc4ccccc4n32)cc1 (stereo not given) | -1 | -9 | -4 | 0 | -5 | nt
CC(C)(C)c1ccc(/C=N/Nc2cccc(C(=O)O)c2)cc1 | -7 | nt | 60* | -5 | 7 | 54*
COC(=O)C1=C(c2ccccc2OCc2ccccc2)C[C@@H]2CC[C@H]1N2C(=O)NCCc1ccc(F)cc1 | nt | 9 | 58* | 10 | nt | 2
CC(=O)OC1CC2(O)C3CCC4CC(O)CCC4(C)C3CCC2(C)C1C1=CC(=O)OC1 (stereo not given) | nt | 0 | 86* | 3 | nt | 80*
Cn1nc(C2CCN(C(=O)c3cnc4ccccc4n3)CC2)n(C2CC2)c1=O | nt | -15 | nt | nt | nt | nt
Cc1cc(C)c(S(=O)(=O)Nc2ccc(N3CCOCC3)cc2)c(C)c1 | 18 | 13 | -4 | 6 | -2 | nt
CN(CC1CCCO1)S(=O)(=O)c1ccc(C(=O)Nc2nc(-c3cccnc3)cs2)cc1 (stereo not given) | nt | 9 | nt | nt | nt | nt
Cc1ccc(CNC(=O)C2CCN(c3nnc(N4CCCC4=O)s3)CC2)cc1 | -15 | -8 | 69* | 7 | -7 | -4
O=c1c2ccccc2nc(SCC#CCO)n1-c1ccccc1 | nt | 0 | nt | nt | nt | nt
COc1cc2cc(C#N)c(SCC(=O)N3CCOCC3)nc2cc1OC | -7 | -12 | 72* | -4 | -2 | -29
COc1cccc(C(=O)O/N=C(\N)c2ccccn2)c1 | 0 | i | 52* | 3 | 3 | 91*
SMILES | BJeLR lethal | SSB-PriA inh | PrP UTR inh | PrPC surface inh | SARS 3CLpro inh | PrP 5UTR single
COc1ccc(C(NC(=O)c2cccnc2)c2cc(Cl)c3cccnc3c2O)cc1OC (stereo not given) | 12 | 17 | 89* | 2 | -6 | 30
O=C(O)CSc1nnc(-c2ccc3c(c2)OCO3)o1 | 8 | -13 | -7 | 13 | -4 | nt
COC(=O)Nc1ccc(S(=O)(=O)N2CCCCC2C(=O)NCc2ccco2)cc1 (stereo not given) | 7 | -9 | 89* | -3 | -1 | 27
COc1cccc(C=NNC(=S)NCCc2ccccc2)c1OC | nt | -7 | nt | nt | nt | nt
O=S(=O)(NCC(O)(c1ccco1)C1CC1)c1ccc(Cl)s1 (stereo not given) | nt | -13 | nt | nt | nt | nt
CCOC(=O)OC(C)OC(=O)[C@@H]1N2C(=O)[C@@H](NC(=O)[C@H](N)c3ccccc3)[C@H]2SC1(C)C (stereo not given in full) | nt | -12 | 54* | -4 | nt | -8
CC1CCCN(c2ncnc3c2cnn3-c2ccc(Cl)cc2)C1 (stereo not given) | 1 | -23 | 88* | -3 | nt | 84*
COc1ccc(/C=N\NC(=O)C2C(=O)NCC2c2ccccc2)cc1O (stereo not given) | 5 | nt | 71* | -1 | -2 | -48
COc1cccc(-c2nnc3ccc(OCCNC(=O)c4c(F)cccc4Cl)nn23)c1 | nt | 2 | nt | nt | nt | nt

Screens: PubChem BioAssay, several laboratories
